From PubChem BioAssay (Tox21)
Inconclusive results are not listed. Values without a mark were called inactive. Active and inactive are the calls of the source. Calls follow the shape of the dose curve; as a rule, active = well fitted cell-killing curve with a large enough effect in the repeat runs; inconclusive = weak or mixed curves, or effect the other way; inactive = flat fitted curve, though single readings scatter.

Assay: qHTS assay to identify small molecule antagonists of the estrogen receptor alpha (ER-alpha) signaling pathway using the BG1 cell line in the presence of 0.1 nM 17-beta-estradiol - cell viability counter screen (AID 1259241); also: nearly all actives have a fitted effect of over 40% in size
Conditions: VM7Luc4E2 (BG1) viability, CellTiter-Fluor protease, 22 h, 0.1 nM estradiol agonist added; series mostly up to 92.4 µM; activity change, negative = cytotoxicity: at the top concentration
Procedure, shortened: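 Live-cell protease activity (CellTiter-Fluor fluorescence, 30 min) was read in the same wells after VM7Luc4E2 cells had been exposed to compounds with 0.1 nM 17beta-estradiol for 22 hr at 37C.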
% is scaled to controls: 0 for no effect and ±100 for the full control effect.

Row | Compound | activity change, negative = cytotoxicity
1 | Cn1cc[n+](C)c1 (tested in a mixture with another compound) | -1.99%
2 | C=CC(C)=O | 9.47%
3 | O=C(NC(=O)c1c(F)cccc1F)Nc1ccc(OC(F)(F)C(F)OC(F)(F)F)c(Cl)c1 (stereo not drawn) | 3.18% [at 42.5 µM]
4 | COc1cc(Cl)c(OC)cc1Cl | -11.7%
5 | COCCOCCO | 7.14%
6 | Clc1ccc(C(OCCN2CCCCC2)c2ccccc2)cc1 (stereo not drawn) | -24.9% [at 42.5 µM]
7 | CCOP(=S)(Oc1ccc([N+](=O)[O-])cc1)c1ccccc1 (stereo not drawn) | 25.2%
8 | CC(=O)[C@H]1CC[C@H]2[C@@H]3CC[C@H]4C[C@](C)(O)CC[C@]4(C)[C@H]3CC[C@]12C | 2.59% [at 42.5 µM]
9 | CCBr | 14.8%
10 | COc1nn(CSP(=S)(OC)OC)c(=O)s1 | 0.536%
11 | CN(N=O)c1ccc([N+](=O)[O-])cc1 | -8.69%
12 | O=C(O)COc1ccc(Cl)cc1 | 7.22%
13 | CN1C(=O)C(O)N=C(c2ccccc2)c2cc(Cl)ccc21 (stereo not drawn) | 0.773%
14 | CO[C@@H]1[C@H](OC(=O)NC(=O)CCl)CC[C@]2(CO2)[C@H]1[C@@]1(C)O[C@@H]1CC=C(C)C | -6.95% [at 19 µM]
15 | CCCCNP(N)(N)=S | -4.27%
16 | OCCCBr | 2.01%
17 | Cl/C=C\C[N+]12CN3CN(CN(C3)C1)C2 | -0.72%
18 | CCOP(=S)(OCC)Oc1cc(Cl)c(Br)cc1Cl | 15%

Assay: qHTS assay to identify small molecule antagonists of the androgen receptor (AR) signaling pathway using the MDA cell line in the presence of 0.5 nM R1881 - cell viability counter screen (AID 1259242); also: nearly all actives have a fitted effect of over 45% in size; also: potency is read from the fitted curve at half-maximal effect
Conditions: MDA-kb2 viability, CellTiter-Fluor protease fluorescence, 16 h; series mostly up to 92.4 µM; viability change, negative = cytotoxic: at the top concentration
Procedure, shortened: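 Live-cell protease fluorescence, CellTiter-Fluor, 30 min at 37C. Cells: MDA-kb2, 3,000/well, preincubated 5 hr. Compounds plus 0.5 nM R1881 final, 16 hr, 37C, 0% CO2.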

Row | Compound | viability change, negative = cytotoxic | Potency
19 | O=C(NCc1cccnc1)Nc1ccc([N+](=O)[O-])cc1 | -0.821% | 
20 | CC[C@H]1C[C@H]2[C@@H]3CCC4=CC(=O)CC[C@@H]4[C@H]3CC[C@]2(C)[C@H]1O | 1.42% [at 42.5 µM] | 
21 | O=C(CBr)Nc1ccc(Cl)cc1C(=O)c1ccccc1F | 3.65% [at 42.5 µM] | 
22 | ClCC(Br)CBr (stereo not drawn) | 0.605% | 
23 | COc1c(C(C)(C)C)cc([N+](=O)[O-])c(C)c1[N+](=O)[O-] | -0.0672% | 
24 | c1ccoc1 | 0.391% | 
25 | CCCC(=O)Cl | 3.48% | 
26 | Nc1nc(=S)[nH][nH]1 | -0.589% | 
27 | Brc1ccc(Oc2ccccc2)cc1 |  | inactive
28 | O=C1NCN(c2ccccc2)C12CCN(CCCOc1ccc(F)cc1)CC2 | -18.6% [at 42.5 µM] | 
29 | O=[N+]([O-])c1ccc(F)c([N+](=O)[O-])c1 |  | 30.9 µM (active)
30 | CCOP(=O)(OCC)O/C(=C/Cl)c1ccc(Cl)cc1Cl | -11.8% | 
31 | CCOP(=S)(OCC)SCSCC | 7.64% | 
32 | ClC=C(Cl)Cl | 0.307% | 
33 | COC(N)=O | -2.61% | 
34 | CCC(Cl)CCl (stereo not drawn) | 2.28% | 
35 | CCCN(CCCl)c1c([N+](=O)[O-])cc(C(F)(F)F)cc1[N+](=O)[O-] | -0.297% | 
36 | Cn1cc[n+](C)c1 (tested in a mixture with another compound) | 0.279% | 

Row | Compound | viability change, negative = cytotoxic | Potency
37 | C=CC(C)=O | 3.46% | 
38 | O=C(NC(=O)c1c(F)cccc1F)Nc1ccc(OC(F)(F)C(F)OC(F)(F)F)c(Cl)c1 (stereo not drawn) | 3.28% [at 42.5 µM] | 
39 | COc1cc(Cl)c(OC)cc1Cl | 0.095% | 
40 | COCCOCCO | 5.88% | 
41 | Clc1ccc(C(OCCN2CCCCC2)c2ccccc2)cc1 (stereo not drawn) | -13.4% [at 42.5 µM] | 
42 | CCOP(=S)(Oc1ccc([N+](=O)[O-])cc1)c1ccccc1 (stereo not drawn) | 0.271% | 
43 | CC(=O)[C@H]1CC[C@H]2[C@@H]3CC[C@H]4C[C@](C)(O)CC[C@]4(C)[C@H]3CC[C@]12C | 2.26% [at 42.5 µM] | 
44 | CCBr | 1.78% | 
45 | COc1nn(CSP(=S)(OC)OC)c(=O)s1 | 5.25% | 
46 | CN(N=O)c1ccc([N+](=O)[O-])cc1 | -3.96% | 
47 | O=C(O)COc1ccc(Cl)cc1 | 4.88% | 
48 | CN1C(=O)C(O)N=C(c2ccccc2)c2cc(Cl)ccc21 (stereo not drawn) | 0.275% | 
49 | CO[C@@H]1[C@H](OC(=O)NC(=O)CCl)CC[C@]2(CO2)[C@H]1[C@@]1(C)O[C@@H]1CC=C(C)C | -0.0338% [at 19 µM] | 
50 | CCCCNP(N)(N)=S | 3.81% | 
51 | OCCCBr | 4.38% | 
52 | Cl/C=C\C[N+]12CN3CN(CN(C3)C1)C2 | -7.64% | 
53 | CCOP(=S)(OCC)Oc1cc(Cl)c(Br)cc1Cl | 0.953% | 
